# From PubChem BioAssay (Tox21)
# Unmarked numbers belong to inactive results. Inconclusive results are not listed. Where a call stands in place of a potency, no number is given. Calls of active or inactive are those of the source. Unless noted, the call rests on the fitted dose curve.
# Key:
# [1] = Nuclear factor erythroid 2-related factor 2/antioxidant responsive element (Nrf2/ARE) small molecule agonists: qHTS cell viability counter screen in human keratinocytes (AID 1919968; active means well fitted curve in the direction sought with a large enough effect in the repeat runs; an effect the other way counts as inactive or inconclusive; further: nearly all actives have a fitted effect of over 55% in size)
# In short: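 Seed 1,500 KeratinoSens cells per well, then incubate 5 h at 37 C/5% CO2. Add compounds in DMSO and incubate 23 h. Add CellTiter-Fluor, wait 1 h and read fluorescence.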
# [2] = Nuclear factor erythroid 2-related factor 2/antioxidant responsive element (Nrf2/ARE) small molecule agonists: luciferase reporter gene qHTS assay in human keratinocytes (AID 1919969); further: nearly all actives have a fitted effect of over 35% in size; further: potency means the concentration at half of the fitted maximal effect
# [3] = target: Gonadotropin-releasing hormone receptor (Homo sapiens) (UniProt P30968); assay: Human gonadotropin-releasing hormone receptor (GnRHR) small molecule agonists, calcium flux assay in GnRHR-HEK293 cells (AID 1920063); further: nearly all actives have a fitted effect of over 35% in size
# In short: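 Cells: HEK293 stably expressing human GnRHR. Steps: overnight (18 h) culture, 1 h calcium dye loading at 37 C, compound addition, kinetic fluorescence read at 480/540 nm. Each compound tested at 15 concentrations in triplicate.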
# [4] = target: KiSS-1 receptor (Homo sapiens) (UniProt Q969F8); assay: Human kisspeptin (KISS1R) small molecule agonists, calcium flux assay in KISS1R-HEK293 cells (AID 1920064; active means well fitted curve in the direction sought with a large enough effect in the repeat runs; an effect the other way counts as inactive or inconclusive)
# In short: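 Cells plated and incubated 18 h; dye added, 1 h at 37 C; compounds in DMSO pinned in; signal read at 480/540 nm every second for 3 min. Each compound tested at 15 concentrations in triplicate.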
# [5] = G protein-coupled receptor (GPCR) small molecule agonists, calcium flux assay: HEK293 wild type cell line counter screen (AID 1920065)
# In short: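 Counter-screen of the Tox21 10K library for non-specific calcium release: dye-loaded cells received compounds in DMSO and were monitored by kinetic fluorescence (480/540 nm, 3 min). Fifteen concentrations, run in triplicate.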
# [6] = p53 small molecule agonists, cell-based qHTS assay with human liver microsomes (AID 1963577);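 further: p53 response element beta-lactamase reporter cells with liver microsomes plus NADPH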
# In short: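 p53RE-bla cells; 5 h settle, 37 C/5% CO2; cpd + HLM 0.5 mg/mL + NADPH 0.5 mg/mL (final); 16 h 37 C; LiveBLAzer 2 h RT dark; fluorescence readout.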
# [7] = p53 small molecule agonists, cell-based qHTS assay with human liver microsomes: qHTS cell viability counter screen (AID 1963579); further: nearly all actives have a fitted effect of over 45% in size
# In short: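 Luminescent CellTiter-Glo read-out, 30 min at room temperature, gauged cytotoxicity in p53RE-bla cells exposed 16 h at 37 C to DMSO-dissolved compounds with metabolic activation by human liver microsomes and NADPH, each 0.5 mg/mL final.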
# [8] = p53 small molecule agonists, cell-based qHTS assay with rat liver microsomes: qHTS cell viability counter screen (AID 1963580); further: nearly all actives have a fitted effect of over 45% in size
# In short: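 Viability is assessed in parallel with the p53 reporter read: HCT-116 p53RE-bla cells receive compounds plus rat microsomes and NADPH (0.5 mg/mL final apiece), incubate 16 h at 37 C, and then CellTiter-Glo luminescence is recorded.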
# [9] = p53 small molecule agonists, cell-based qHTS assay: qHTS cell viability counter screen (AID 1963581); further: nearly all actives have a fitted effect of over 45% in size
# In short: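 Cells: HCT-116 with p53 response element-driven beta-lactamase. Treatment: 16 h, 37 C, compounds in DMSO. Read: CellTiter-Glo luminescence after 30 min RT.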
# [10] = p53 small molecule agonists, cell-based qHTS assay (AID 1963582; active means well fitted activation curve with a large enough effect in the signal ratio in the repeat runs, not every such curve was filed as active; the % refers to the signal ratio)
# In short: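 Quantitative HTS in p53RE-bla cells: after a 5 h settling period, compounds delivered in DMSO were left on cells for 16 h at 37 C, and reporter induction was measured as fluorescence following 2 h substrate loading.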
# [11] = target: 5-hydroxytryptamine receptor 2A (Homo sapiens) (UniProt P28223); assay: 5-hydroxytryptamine receptor 2A (HTR2A) small molecule antagonists, cell-based qHTS assay (AID 1963586); further: nearly all actives have a fitted effect of over 45% in size
# In short: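 Antagonist-mode intracellular calcium assay: DOI (4 nM) added after 5 min compound pre-incubation at room temperature to dye-loaded HTR2A-CHO cells. Fluorescence followed for 3 min, sampled every second.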
# [12] = target: 5-hydroxytryptamine receptor 2A (Homo sapiens) (UniProt P28223); assay: 5-hydroxytryptamine receptor 2A (HTR2A) small molecule agonists, cell-based qHTS assay (AID 1963587); further: nearly all actives have a fitted effect of over 30% in size
# In short: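 CHO cells stably expressing human HTR2A, plated 18 h, loaded with calcium dye 1 h at 37 C. Agonist mode: compounds added and intracellular calcium fluorescence recorded kinetically for 2 min at 1 sec intervals.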
# [13] = target: Muscarinic acetylcholine receptor M1 (Homo sapiens) (UniProt P11229); assay: Cholinergic receptor muscarinic 1 (CHRM1) small molecule antagonists, cell-based qHTS assay (AID 1963588); further: nearly all actives have a fitted effect of over 40% in size
# In short: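 CHRM1-CHO calcium-flux assay, antagonist mode. Cells were seeded 18 h, dye-loaded 1 h at 37 C and given compound for 5 min at RT, then acetylcholine was added at 50nM. FDSS fluorescence was read 3 min; 15 concentrations, three runs.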
# [14] = target: Muscarinic acetylcholine receptor M1 (Homo sapiens) (UniProt P11229); assay: Cholinergic receptor muscarinic 1 (CHRM1) small molecule agonists, cell-based qHTS assay (AID 1963589); further: nearly all actives have a fitted effect of over 35% in size
# In short: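 Agonist-mode qHTS in CHO cells stably carrying human muscarinic M1. Intracellular calcium is tracked by fluorescence every second after compound transfer; each compound runs at 15 concentrations in three independent runs.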
# [15] = cAMP Responsive Elements (CRE) small molecule agonists, cell-based qHTS assay (AID 1963590)
# In short: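 Agonist mode qHTS in CRE-bla HEK 293T cells: compounds dosed from DMSO for 3 h at 37 C/5% CO2, followed by LiveBLAzer B/G FRET substrate for 2 h at room temperature.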
# [16] = cAMP Responsive Elements (CRE) small molecule antagonists, cell-based qHTS assay (AID 1963591; active means well fitted inhibition curve with a large enough effect in the signal ratio in the repeat runs, not every such curve was filed as active; the % refers to the signal ratio)
# In short: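 Antagonist mode: test compounds are co-incubated with the adenylyl cyclase activator NKH477 (0.25 uM final) on CRE-bla HEK293T cells for 3 h at 37 °C, followed by LiveBLAzer substrate loading.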
# [17] = target: Beta-2 adrenergic receptor (Homo sapiens) (UniProt P07550); assay: Adrenergic beta2 receptor (ADRB2) small molecule antagonists, cell-based qHTS assay (AID 1963592); further: series mostly up to about 92 µM; nearly all actives have a fitted effect of over 50% in size
# In short: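 Cells (CHO, stable ADRB2 overexpression) incubated 18-20hr at 37C; compounds added from DMSO; agonist mix (1nM isoproterenol, 100uM IBMX, 25uM Ro-20-1724) added; 0.5hr RT; d2-cAMP and anti-cAMP-cryptate added; 1hr RT; 665/615 nm read.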
# [18] = target: Beta-2 adrenergic receptor (Homo sapiens) (UniProt P07550); assay: Adrenergic beta2 receptor (ADRB2) small molecule agonists, cell-based qHTS assay (AID 1963593);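 further: CHO cells stably overexpressing human ADRB2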
# In short: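 CHO cells stably over-expressing ADRB2 were plated overnight at 37C, then dosed with compounds plus a stimulation mix containing 100uM IBMX and 25uM Ro-20-1724 for 0.5hr at room temperature. cAMP was measured by HTRF competition, 1hr.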
# [19] = target: D(2) dopamine receptor (Homo sapiens) (UniProt P14416); assay: Dopamine D2 receptor (DRD2) small molecule agonists, cell-based qHTS assay (AID 1963594); further: nearly all actives have a fitted effect of over 35% in size
# In short: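 HEK293 cells stably expressing human DRD2, pre-treated with PDE inhibitor Ro20-1724 (0.1 mM final) and compound 10 min at room temperature, then stimulated with NKH477 (200nM […]) for 30 min. cAMP read by HTRF (665/620 nm).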
# [20] = target: D(2) dopamine receptor (Homo sapiens) (UniProt P14416); assay: Dopamine D2 receptor (DRD2) small molecule antagonists, cell-based qHTS assay (AID 1963595; active means well fitted inhibition curve with a large enough effect in the signal ratio in the repeat runs, with a control signal flat; the % refers to the signal ratio)
# In short: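 HEK293 cells stably expressing DRD2 were preincubated with 0.1 mM Ro20-1724, then with compound for 10 min at room temperature. Cells were stimulated with 200 nM NKH477 plus 12 nM quinpirole for 30 min, and cAMP was read by HTRF.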
# KiSS-1 receptor (Homo sapiens), sequence (Q969F8 whole entry, looked up): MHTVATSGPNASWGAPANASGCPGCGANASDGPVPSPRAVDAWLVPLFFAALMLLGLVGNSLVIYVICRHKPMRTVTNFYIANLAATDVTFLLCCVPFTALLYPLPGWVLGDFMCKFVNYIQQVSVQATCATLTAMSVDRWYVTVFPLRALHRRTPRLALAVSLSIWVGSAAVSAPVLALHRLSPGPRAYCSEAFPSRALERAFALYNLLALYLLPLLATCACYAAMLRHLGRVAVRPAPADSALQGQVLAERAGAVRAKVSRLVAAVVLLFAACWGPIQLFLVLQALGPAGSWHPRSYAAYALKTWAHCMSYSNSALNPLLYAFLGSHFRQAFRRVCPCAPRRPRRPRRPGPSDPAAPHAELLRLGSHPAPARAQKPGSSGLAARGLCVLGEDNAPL
# Gonadotropin-releasing hormone receptor (Homo sapiens), sequence (P30968 whole entry, looked up): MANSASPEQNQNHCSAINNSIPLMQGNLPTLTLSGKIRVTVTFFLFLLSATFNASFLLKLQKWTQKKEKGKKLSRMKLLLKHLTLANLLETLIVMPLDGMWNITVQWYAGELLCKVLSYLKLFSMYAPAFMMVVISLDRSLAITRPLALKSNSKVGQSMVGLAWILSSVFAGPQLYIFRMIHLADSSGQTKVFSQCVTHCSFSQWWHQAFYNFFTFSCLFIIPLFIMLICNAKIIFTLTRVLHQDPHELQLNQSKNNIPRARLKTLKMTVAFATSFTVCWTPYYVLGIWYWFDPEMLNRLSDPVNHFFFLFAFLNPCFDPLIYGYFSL
# D(2) dopamine receptor (Homo sapiens), sequence (P14416 whole entry, looked up): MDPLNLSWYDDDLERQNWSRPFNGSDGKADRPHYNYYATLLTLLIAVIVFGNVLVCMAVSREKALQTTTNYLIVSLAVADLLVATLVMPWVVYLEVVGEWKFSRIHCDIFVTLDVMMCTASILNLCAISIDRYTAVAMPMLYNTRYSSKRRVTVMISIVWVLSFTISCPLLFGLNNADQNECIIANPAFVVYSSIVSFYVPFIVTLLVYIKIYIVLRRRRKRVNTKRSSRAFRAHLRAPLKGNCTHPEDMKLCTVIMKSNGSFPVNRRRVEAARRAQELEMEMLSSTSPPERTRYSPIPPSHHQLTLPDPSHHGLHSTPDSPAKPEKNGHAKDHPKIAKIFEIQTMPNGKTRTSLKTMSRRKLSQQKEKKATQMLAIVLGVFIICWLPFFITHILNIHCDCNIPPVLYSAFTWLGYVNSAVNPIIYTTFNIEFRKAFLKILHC
# 5-hydroxytryptamine receptor 2A (Homo sapiens), sequence (P28223 whole entry, looked up): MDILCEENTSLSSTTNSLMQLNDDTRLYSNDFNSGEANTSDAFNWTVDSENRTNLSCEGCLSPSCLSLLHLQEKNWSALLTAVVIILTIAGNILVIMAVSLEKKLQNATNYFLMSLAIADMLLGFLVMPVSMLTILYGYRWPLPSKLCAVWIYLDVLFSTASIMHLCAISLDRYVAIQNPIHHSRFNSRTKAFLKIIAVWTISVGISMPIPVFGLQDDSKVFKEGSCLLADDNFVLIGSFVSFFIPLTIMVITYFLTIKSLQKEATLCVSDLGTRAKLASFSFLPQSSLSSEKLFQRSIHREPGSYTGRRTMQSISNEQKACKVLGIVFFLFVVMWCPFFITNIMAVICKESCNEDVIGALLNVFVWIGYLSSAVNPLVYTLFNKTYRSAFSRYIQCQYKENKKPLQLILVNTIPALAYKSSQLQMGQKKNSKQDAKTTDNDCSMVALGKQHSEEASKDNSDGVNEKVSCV
# Muscarinic acetylcholine receptor M1 (Homo sapiens), sequence (P11229 whole entry, looked up): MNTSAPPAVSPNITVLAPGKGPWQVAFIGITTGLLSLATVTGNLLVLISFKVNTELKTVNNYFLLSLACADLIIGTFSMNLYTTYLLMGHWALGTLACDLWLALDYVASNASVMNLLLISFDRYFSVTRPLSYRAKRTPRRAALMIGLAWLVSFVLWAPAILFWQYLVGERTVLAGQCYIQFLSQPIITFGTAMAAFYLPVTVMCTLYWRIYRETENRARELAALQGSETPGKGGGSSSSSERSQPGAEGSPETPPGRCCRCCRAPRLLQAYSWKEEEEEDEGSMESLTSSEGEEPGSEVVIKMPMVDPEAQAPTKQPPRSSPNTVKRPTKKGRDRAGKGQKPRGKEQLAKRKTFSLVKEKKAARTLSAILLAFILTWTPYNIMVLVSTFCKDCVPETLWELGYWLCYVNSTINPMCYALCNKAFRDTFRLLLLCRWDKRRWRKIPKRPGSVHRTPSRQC
# Beta-2 adrenergic receptor (Homo sapiens), sequence (P07550 whole entry, looked up): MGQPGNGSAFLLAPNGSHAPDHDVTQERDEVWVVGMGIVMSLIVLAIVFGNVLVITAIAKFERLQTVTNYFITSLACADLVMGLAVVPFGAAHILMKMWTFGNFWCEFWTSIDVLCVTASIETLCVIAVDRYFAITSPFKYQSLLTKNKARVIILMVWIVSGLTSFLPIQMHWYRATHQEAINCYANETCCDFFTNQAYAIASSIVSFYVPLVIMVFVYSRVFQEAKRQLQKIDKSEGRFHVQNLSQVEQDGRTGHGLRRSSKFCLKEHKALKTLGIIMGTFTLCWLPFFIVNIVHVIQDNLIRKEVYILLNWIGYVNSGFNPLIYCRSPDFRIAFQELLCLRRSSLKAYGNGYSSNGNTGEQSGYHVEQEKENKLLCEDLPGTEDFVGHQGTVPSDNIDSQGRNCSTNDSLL
Structure (SMILES),Potency [1],Potency [2],Potency [3],Potency [4],Potency [5],Potency [6],Potency [7],Potency [8],Potency [9],Potency [10],Potency [11],Potency [12],Potency [13],Potency [14],Potency [15],Potency [16],Potency [17],Potency [18],Potency [19],Potency [20]
NC(=O)NNC(N)=O,inactive,inactive,inactive,inactive,inactive,inactive,inactive,inactive,inactive,inactive,inactive,inactive,inactive,inactive,inactive,inactive,inactive,inactive,inactive,inactive
CC(C)c1ccccc1O,inactive,inactive,inactive,inactive,inactive,inactive,,,inactive,inactive,inactive,inactive,inactive,inactive,inactive,inactive,inactive,inactive,inactive,inactive
CC1=CC[C@@]23C[C@@H]1C(C)(C)[C@@H]2CC[C@H]3C,inactive,inactive,inactive,inactive,inactive,inactive,inactive,inactive,inactive,inactive,inactive,inactive,inactive,,,inactive,inactive,inactive,inactive,
CCOC(=O)c1ccc(OCCN2C[C@H](O)[C@@H](O)[C@H](O)[C@H]2CO)cc1,inactive,inactive,inactive,inactive,inactive,inactive,inactive,inactive,inactive,inactive,inactive,inactive,inactive,,inactive,inactive,inactive,inactive,inactive,inactive
Cc1ccc(CO)cc1,inactive,inactive,inactive,inactive,inactive,inactive,inactive,inactive,inactive,inactive,inactive,inactive,inactive,inactive,inactive,,inactive,inactive,inactive,inactive
c1cnc2cc3c(cc2n1)C1CNCC3C1,inactive,inactive,inactive,inactive,inactive,inactive,inactive,inactive,inactive,inactive,inactive,inactive,inactive,inactive,inactive,inactive,inactive,,inactive,inactive
COc1cc(/C=C/C(=O)O[C@H]2CC[C@]34C[C@]35CC[C@]3(C)[C@@H]([C@H](C)CCC=C(C)C)CC[C@@]3(C)[C@@H]5CC[C@H]4C2(C)C)ccc1O,inactive,inactive,inactive,inactive,inactive,inactive,inactive,inactive,inactive,inactive,inactive,inactive,inactive,inactive,inactive,inactive,inactive,,inactive,inactive
CCC(C)(Oc1ccc(C2(c3ccc(OC(C)(CC)C(=O)O)cc3)CCCCC2)cc1)C(=O)O (stereo not drawn),inactive,inactive,inactive,inactive,inactive,inactive,inactive,inactive,inactive,inactive,inactive,inactive,inactive,inactive,inactive,inactive,,inactive,inactive,
CC(=O)OC/C=C/c1ccccc1,inactive,inactive,inactive,inactive,inactive,inactive,inactive,inactive,inactive,inactive,inactive,inactive,inactive,inactive,,inactive,inactive,inactive,inactive,inactive
O=C(O)CCCCCC(=O)O,inactive,inactive,inactive,inactive,inactive,inactive,,,inactive,inactive,,inactive,inactive,inactive,inactive,inactive,inactive,,inactive,inactive
COc1nc(N)nc2nc[nH]c12,inactive,inactive,inactive,inactive,inactive,inactive,inactive,inactive,inactive,inactive,inactive,inactive,inactive,inactive,inactive,inactive,inactive,inactive,inactive,
CC(C)C(=O)c1ccccc1,inactive,inactive,inactive,inactive,inactive,inactive,,,inactive,inactive,inactive,inactive,,inactive,inactive,inactive,inactive,,inactive,inactive
COC(=O)c1cc(S(N)(=O)=O)ccc1OC,inactive,inactive,inactive,inactive,inactive,inactive,inactive,inactive,inactive,inactive,inactive,inactive,inactive,inactive,inactive,inactive,inactive,,inactive,
O=Nc1ccc(NO)cc1,inactive,63.6 µM (active),inactive,inactive,inactive,inactive,inactive,inactive,inactive,inactive,inactive,inactive,inactive,inactive,inactive,inactive,,,,
